Bioassay records deposited in PubChem BioAssay by National Center for Advancing Translational Sciences (NCATS).
Only some compounds are listed: those with a hit (about 12% of all), similar ones and a draw of the others.
SARS PLpro yeast: qHTS of Yeast-based Assay for SARS-CoV PLP | actives 0.19% (n = 330,000) | S. cerevisiae expressing SARS-CoV PLpro, growth rescue | Potency, µM (top dose mostly 32.9 µM), most hits filed as activators | AID 485353, 2010; calls by dose curve; further: nearly all actives have a fitted effect of over 55% in size
Sm TGR inh: qHTS Assay for the Inhibitors of Schistosoma Mansoni Peroxiredoxins. purified TGR, DTNB reduction, TNB absorbance 405 nm. Potency, µM (top dose mostly 114 µM), hits mostly inhibitors. actives 3% (n = 360,000). AID 485364, 2010; further: nearly all actives have a fitted effect of over 60% in size
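First, TGR (20 nM dispensed) and NADPH were mixed with compound. Second, a 15 min room-temperature incubation followed. Third, further NADPH and then DTNB were added to start the reaction. Finally, TNB absorbance was monitored kinetically.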
Pf growth 48h: Primary qHTS for delayed death inhibitors of the malarial parasite plastid, 48 hour incubation | P. falciparum luciferase growth in erythrocytes, 48 h | Potency, µM (top dose mostly 28.7 µM), most hits filed as inhibitors | actives 5.9% (n = 310,000) | AID 504832, 2011
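Read-out is firefly luciferase luminescence from an integrated reporter in P. falciparum, so falling signal marks reduced parasite growth. Infected erythrocytes were at 2% hematocrit and 0.1% parasitemia (final) in Albumax-supplemented RPMI 1640.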
Pf growth 96h: Primary qHTS for delayed death inhibitors of the malarial parasite plastid, 96 hour incubation; P. falciparum luciferase reporter growth, 96 h; Potency, µM (highest dose often 28.7 µM), most hits filed as inhibitors; actives 6.9% (n = 320,000); AID 504834, 2011
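Cell-based qHTS: luciferase-tagged P. falciparum in erythrocytes (2% hematocrit, 0.05% parasitemia final) incubated with compounds for 96 hours, 37 C, 5% CO2; luciferase detection reagent then added and luminescence measured.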
Large screens that a line does not name were inactive. Unless noted, the call rests on the fitted dose curve; in most records, active means well fitted curve in the direction sought with a large enough effect; inconclusive means small, poorly fitted or top-dose-only effect, or another doubt; inactive means no such curve, though single readings can be large; an effect the other way counts as inactive or inconclusive.

Cc1cccc(NS(=O)(=O)c2ccc(-c3ccc(=O)[nH]n3)o2)c1	Sm TGR inh 39.8µM
CC1CN(c2oc(-c3cccs3)nc2C#N)CC(C)O1 (stereo unspecified)	Pf growth 48h 10µM
O=C(Cn1cc(S(=O)(=O)c2ccccc2)c(=O)c2cc(Cl)ccc21)Nc1ccc2c(c1)OCO2	none (no result: SARS PLpro yeast, Pf growth 48h, Pf growth 96h)
CCCCCOc1ccc(/C=C/c2c([N+](=O)[O-])c(=O)n(C)c(=O)n2C)cc1	Pf growth 48h 11.7µM, Pf growth 96h inconclusive
O=S(=O)(NCc1ccccc1)c1cccc2cccnc12	none (no result: Pf growth 96h)
CC(=O)N1c2ccc(S(=O)(=O)NCC3CCC(C(=O)NCc4ccccc4)CC3)cc2CC1C (stereo unspecified)	Pf growth 48h inconclusive
O=C(Cn1cnc2onc(-c3ccc(F)cc3)c2c1=O)Nc1cccc(C(F)(F)F)c1	none (no result: SARS PLpro yeast, Pf growth 48h, Pf growth 96h)
CC(C)(C)NC(=O)C(c1ccncc1)N(Cc1cccs1)C(=O)Cn1nnc(-c2cccs2)n1 (stereo unspecified)	Sm TGR inh 50.1µM, Pf growth 48h 2.94µM, Pf growth 96h inconclusive
COc1ccc(CCNC(=O)C(=O)NCC(c2cccs2)S(=O)(=O)c2ccc(F)cc2)cc1 (stereo unspecified)	none (no result: SARS PLpro yeast, Pf growth 48h, Pf growth 96h)
Cc1ccc(S(=O)(=O)N2CCN(C(=O)CSc3ncn[nH]3)CC2)c(C)c1	none
Cc1nc2c(cc1N)nc(C)n2Cc1ccccc1	Pf growth 96h 2.6µM
CCOC(=O)c1ccc(NC(=O)Cn2c(=O)cc(C(F)(F)F)c3c(C)nn(C)c32)cc1	none (no result: SARS PLpro yeast, Pf growth 48h, Pf growth 96h)
O=C(C1CC1)N(CCc1ccccc1)Cc1nc2ccccc2c(=O)[nH]1	Pf growth 96h 15µM
COCCN(Cc1nc2ccccc2c(=O)[nH]1)C(=O)COc1ccccc1-c1ccccc1	Pf growth 48h inconclusive, Pf growth 96h inconclusive
COc1ccc(N2CCN(C(CNS(=O)(=O)c3ccc(OC)c(C)c3)c3ccco3)CC2)cc1 (stereo unspecified)	none (no result: SARS PLpro yeast, Pf growth 48h, Pf growth 96h)
Nc1ncc(S(=O)(=O)c2ccc(Cl)cc2)c(N)n1	none
CCOC(=O)c1cnc2ccc(C(=O)OC)cc2c1NCCN1CCOCC1	Sm TGR inh 31.6µM, Pf growth 96h inconclusive
COc1ccc(C(c2nnnn2C2CCCC2)N2CCC(C(N)=O)CC2)c(OC)c1 (stereo unspecified)	Pf growth 48h inconclusive, Pf growth 96h inconclusive
Cc1ccc(C)c(NC(=O)CN(C)S(=O)(=O)c2cccc3nsnc23)c1	none (no result: SARS PLpro yeast, Pf growth 48h, Pf growth 96h)
O=C1/C(=C/c2ccccn2)COc2ccccc21	Sm TGR inh inconclusive
CC(CNC(=O)c1cccnc1)NC(=O)c1cccnc1 (stereo unspecified)	none (no result: SARS PLpro yeast, Sm TGR inh)
CN1CCN(C(CNC(=O)C(=O)Nc2ccccc2)c2ccc3c(c2)OCO3)CC1 (stereo unspecified)	none (no result: SARS PLpro yeast, Pf growth 48h, Pf growth 96h)
CCCn1c(SCC(=O)O)nc2ccccc21	none
CC1(C)CC(=O)C([N+](=O)[O-])=C(NCCCO)C1	SARS PLpro yeast inconclusive, Pf growth 96h 11.7µM
Cc1nn(Cc2ccccc2)c(Cl)c1C(=O)OC(C)C(=O)Nc1ccc(F)cc1Cl (stereo unspecified)	Pf growth 48h inconclusive, Pf growth 96h 13.1µM
COC(=O)[C@@H]1[C@@H](C(=O)OC)C2(c3ccccc3-c3ccccc32)N(c2ccc(Cl)cc2)N1C#N	Sm TGR inh 2.8µM, Pf growth 48h inconclusive, Pf growth 96h inconclusive
Cc1ccc(S(=O)(=O)N2CCN(C(=O)C3CC3C)CC2)c(C)c1 (stereo unspecified)	Pf growth 48h inconclusive
COc1ccc(OC)c(NC(=O)c2cc3oc4ccccc4c3cc2O)c1	Pf growth 48h 4.15µM, Pf growth 96h inconclusive
Cn1c(=O)c2c(SCC(=O)N3CCOCC3)nc(-c3ccccc3Cl)nc2n(C)c1=O	Pf growth 96h inconclusive
CN(C(=S)NC(=O)c1ccccc1Br)C1CCCCC1	Pf growth 96h 4.7µM
O=C(O)c1ccc2c(c1)C(=O)N(c1cccc(C(=O)/C=C/c3ccccc3)c1)C2=O	Sm TGR inh 25µM
Cc1cccc(/C(N)=N/OC(=O)COc2ccc(Cl)cc2)c1	Pf growth 48h inconclusive, Pf growth 96h 2.94µM
COc1cccc(C2CC(=O)Nc3c2c(=O)nc2c(C)cccn32)c1OC (stereo unspecified)	none (no result: SARS PLpro yeast, Pf growth 48h, Pf growth 96h)
CCCCN(C)CCNC(=O)c1cc2c(=O)n(C)c3ccccc3c2n1C	none (no result: SARS PLpro yeast, Pf growth 48h, Pf growth 96h)
CCOc1ccc(NC(=O)CN(C)C(=O)c2cccnc2Sc2ccccc2Cl)cc1OCC	Pf growth 48h inconclusive
CN(C)CCNC(=O)C(=O)c1c(-c2ccccc2)cc2ccccn12	none
O=C(c1ccc(C#CC2(O)CCCCC2)cc1)N1CCN(C(c2ccccc2)c2ccccc2)CC1	none (no result: Pf growth 48h)
COc1cc(NC(=O)Cn2nc(C(F)(F)F)c3c2CCC3)cc(OC)c1OC	none (no result: SARS PLpro yeast, Pf growth 48h, Pf growth 96h)
Cc1ccccc1Cn1c(=O)n(CCCCC(=O)NCCc2ccccc2)c(=O)c2ccccc21	none (no result: SARS PLpro yeast, Pf growth 48h, Pf growth 96h)
CC(C)C[C@@H](NC(=O)C1CCC(CNC(=O)[C@H](Cc2ccccc2)NC(=O)OC(C)(C)C)CC1)C(=O)O (stereo partly specified)	none
CCCC1O[C@@H]2CC3C4CCC5=CC(=O)C=C[C@]5(C)C4C(OC(C)=O)C[C@]3(C)[C@]2(C(=O)COC(C)=O)O1 (stereo partly specified)	Pf growth 48h 9.3µM, Pf growth 96h 1.2µM
COc1ccc(C(=O)n2nc(-c3ccco3)nc2NCc2cccs2)cc1	Sm TGR inh 11µM (no result: SARS PLpro yeast, Pf growth 48h, Pf growth 96h)
CCN1CCN(c2nc3c(C)cccn3c(=O)c2/C=C(\C#N)S(=O)(=O)c2ccc(C)cc2)CC1	Pf growth 96h 4.15µM
CCCC(CCC)C(=O)Nc1ccc2c(c1)N(C(=O)CN1CCN(C)CC1)c1ccccc1CC2	Pf growth 48h 5.2µM
Cc1cc(NC(=O)n2ncc3c(C)cccc32)ccc1Br	none (no result: SARS PLpro yeast, Pf growth 48h, Pf growth 96h)
COc1ccc(CCn2c(=O)c3cccnc3n(CC(=O)Nc3ccc(C)c(F)c3)c2=O)cc1OC	none (no result: SARS PLpro yeast, Pf growth 48h, Pf growth 96h)
CCOC(=O)c1cnc2c(c(C)nn2CC)c1NCCN1CCOCC1	Pf growth 96h 11.7µM
Cc1cc(Cl)c2oc(C(=O)N(C)CCc3cnn(C)c3)c(C)c2c1	Pf growth 96h 10.4µM
N/C(CN1CCCC1=O)=N\OC(=O)c1ccc(Cl)cc1	Pf growth 96h 11.7µM
O=C(NC1CCCCC1)C(c1cccs1)N(CCCN1CCOCC1)C(=O)c1ccc(-c2ccccc2)[nH]1 (stereo unspecified)	Pf growth 48h 1.7µM
CC(=O)c1c(C)oc2ccc(N(C(=O)Oc3ccccc3)S(=O)(=O)c3ccccc3)cc12	none (no result: SARS PLpro yeast, Pf growth 48h, Pf growth 96h)
CN1/C(=C\C(=O)COC(=O)c2nccnc2N)C(C)(C)c2ccccc21	Pf growth 48h inconclusive
O=C(C1=C[C@@H](c2csc3ccccc23)C[C@@H](OCc2ccc(CO)cc2)O1)N1CCN(Cc2ccccc2)CC1	Sm TGR inh 35.5µM, Pf growth 48h inconclusive, Pf growth 96h 5.22µM
N#CC(C#N)=Cc1ccc(O)c(O)c1	Sm TGR inh 1.4µM, Pf growth 48h inconclusive, Pf growth 96h inconclusive (no result: SARS PLpro yeast)
CN1CCN(Cc2c(O)ccc3c(-c4ccccc4)cc(=O)oc23)CC1	Sm TGR inh 31.6µM, Pf growth 96h inconclusive
CCCNC(C)C(=O)Nc1c(C)csc1C(=O)OC (stereo unspecified)	none (no result: SARS PLpro yeast)
O=C(NCc1ccccc1F)C1CCN(Cc2cc3ccccc3n2Cc2cccc(Cl)c2)CC1	Sm TGR inh 12.6µM (no result: SARS PLpro yeast, Pf growth 48h, Pf growth 96h)
COc1ccc(C2(C)NC(=O)N(CC(=O)c3cc(C)n(C4CC4)c3C)C2=O)cc1 (stereo unspecified)	Pf growth 48h inconclusive, Pf growth 96h 3.7µM
O=C(CN1C(=O)/C(=C\c2ccco2)SC1=S)Nc1ccc(O)cc1C(=O)O	Sm TGR inh 25.1µM, Pf growth 96h inconclusive
